Assay results taken from PubChem BioAssay AID1986 (Sanford-Burnham Center for Chemical Genomics, 2009).
Among all 290,000 compounds or so, about 890 (0.31%) were called active. No stated cut-off is given here; in the data, active means inhibition mostly above about 52% (no sharp cut-off); inactive means mostly below about 76%. The sample as a whole holds a higher share of actives than the screen did.

Assay: inhibitors of HIV fusion peptide binding, primary screen, biochemical, uHTS, fluorescence dequenching (AID 1986)
Settings: cell-free peptide binding, 30 min, stronger effect = higher value
[1] = measured here: repeat confirmation average inhibition, at 18.6 µM

Compound | inhibition (at 20 µM) | inhibition [1]
COCCN(CCOC)Cc1c(O)ccc2c1O/C(=C\c1ccco1)C2=O | 50.4% (active) | 78.9%
COc1ccc(/C=C(\C#N)C(=O)c2c(C)[nH]c3ccccc23)cc1OC | -1.1% (inactive) | –
O=C1NC(=S)S/C1=C\c1ccc(SCc2ccccc2)o1 | 72.3% (inactive) | 15.9%
O=C1N=C(N2CCN(c3ccccc3)CC2)S/C1=C\c1ccco1 | 0.9% (inactive) | –
Cc1nn(-c2ccccc2)c(Cl)c1/C=N/Nc1ccc(S(=O)(=O)Nc2ccccc2C(=O)O)cc1[N+](=O)[O-] | 73% (active) | –
O=C1OC(c2ccc(F)cc2)=C/C1=C\c1ccc(O)cc1 | 1.8% (inactive) | –
COc1ccc(N=C2NC(=O)CS2)c([N+](=O)[O-])c1 | -1.1% (inactive) | –
Cc1ccccc1SCC(=O)Nc1cccc(C#N)c1 | 8.4% (inactive) | –
CC(=O)Nc1ccc(NC(=O)CC2Nc3cccc4cccc(c34)NC2=O)cc1 (stereo not given) | 67.6% (inactive) | -1.4%
CCOC(=O)/C(C#N)=C\C=C1C=CN(C)C=C1 | 98.3% (active) | 52.3%
CCCn1nc([N+](=O)[O-])c(C(C#N)c2nc3ccccc3o2)c(Cl)c1=O (stereo not given) | 51.5% (active) | –
COc1cc(/C=C(/C#N)c2nc(-c3cc4ccccc4oc3=O)cs2)cc([N+](=O)[O-])c1O | 66.8% (active) | –
COc1ccc2cc(/C=C3\SC(=S)NC3=O)c(N3CCOCC3)nc2c1 | 63.1% (active) | –
COc1ccc(CNC(=O)[C@@H](NC(=O)C2CCN(C(=O)[C@@H](N)Cc3ccccc3)CC2)C(C)C)cc1 | -1.9% (inactive) | –
CC(C)(C)c1ccc(OC(=O)N2CCOCC2)cc1 | 1.1% (inactive) | –
O=C(NN=C1CCN(Cc2ccccc2)CC1)c1ccccc1O | 3.9% (inactive) | –
CCCCC(=O)Nc1nn(C)c2nc3c(C)cccc3cc12 | 0.6% (inactive) | –
CN(CC(=O)Nc1ccc(F)c(F)c1F)c1ncnc2sccc12 | 0.3% (inactive) | –
O=C(O)COc1ccccc1C(Nc1cccnc1)c1cc(Cl)c2cccnc2c1O (stereo not given) | 77.6% (active) | –
CCN(CC)C(=O)CC(c1ccc(F)cc1)c1ccc(OC)cc1 (stereo not given) | 2% (inactive) | –
O=C(Nc1ccc(O)cc1C(=O)O)c1ccc2c(c1)C(=O)N(Cc1ccco1)C2=O | 24.6% (inactive) | –
Cc1cc(-c2ccccc2)nc(SCc2ccc(C(=O)O)o2)n1 | 1.6% (inactive) | –
COc1cccc(/C=N/NC(=S)Nc2cccc(C(=O)O)c2)c1O | 7.9% (inactive) | –

Compound | inhibition (at 20 µM) | inhibition [1]
CCOC(=O)C(NC(C)=O)(Nc1ccc(S(=O)(=O)Nc2cc(C)on2)cc1)C(F)(F)F (stereo not given) | 3.7% (inactive) | –
CCCN1CCN(C(=O)CCn2c(=O)c3cccn3c3cccnc32)CC1 | 0.2% (inactive) | –
CCC1=NN2C(=N)/C(=C\c3cccn3-c3ccc(C)cc3C)C(=O)N=C2S1 | 51% (active) | –
COc1cc(/C=C2\SC(=Nc3ccccc3OC)NC2=O)ccc1O | 8.2% (inactive) | –
O=C(O)C1Nc2c(O)cc(Cl)c([N+](=O)[O-])c2C2C=CCC12 (stereo not given) | 66.8% (inactive) | 41%
CCCC1=C/C(=C/c2ccc(-c3ccccc3OC)o2)C(=O)O1 | 32% (inactive) | –
O=C(C[n+]1cccc2ccccc21)c1ccccc1 | 11.8% (inactive) | –
CC(C)C(C(=O)O)N1C(=O)/C(=C/C=C/c2ccco2)SC1=S (stereo not given) | 76.1% (inactive) | 36.6%
CN1/C(=C\C=C2/SC(=S)N(CC(=O)O)C2=O)C(C)(C)c2ccccc21 | 148% (inactive) | –
CCCC1C2CN(C(C)C)CC=C2C(C#N)=C(N)C1(C#N)C#N (stereo not given) | -3.6% (inactive) | –
COc1cc(OC)c(OC)cc1CN1CCc2ccccc2C1 | 1% (inactive) | –
Cc1ccc(OCC(=O)N/N=C\c2ccc(-c3cccc(C(=O)O)c3)o2)c(C)c1 | 56.8% (active) | –
COc1ccccc1/C=C(/C(=O)NCCCn1ccnc1)c1ccccc1 | 0.9% (inactive) | –
O=C(O)C(c1ccccc1)N1C(=O)/C(=C\c2ccc(-c3ccc(Br)cc3)o2)SC1=S (stereo not given) | 143% (inactive) | –
O=C(Nc1ccc(Cl)cc1C(=O)O)c1ccc2c(c1)C(=O)N(Cc1ccco1)C2=O | 50% (active) | –
COc1cc(/C=C2/C(=N)N3C(=NC2=O)SN=C3S(C)(=O)=O)ccc1OC(=O)c1ccco1 | 58.3% (inactive) | 49.7%
Cc1ccc(NC(=O)CN2C(=O)S/C(=C/c3ccc(-c4cccc(C(=O)O)c4)o3)C2=O)cc1 | 79.5% (active) | –
O=C(/C=C/c1ccco1)Nc1cc(Cl)ccc1C(=O)O | 74.9% (active) | –
COC(=O)c1nnn(-c2ccccc2)c1N | -4.4% (inactive) | –
O=C(OCCN1C(=O)c2cccc3c(N4CCOCC4)ccc(c23)C1=O)c1ccccc1Cl | 151% (inactive) | –
O=C1NN(c2ccccc2)C(=O)/C1=C/c1ccc(Sc2cccc3ccccc23)o1 | 71.8% (active) | –
COc1cc(/C=C2\SC(=O)NC2=O)ccc1Oc1ccc([N+](=O)[O-])cn1 | 13.1% (inactive) | –
CC(C)(C)OC(=O)CN1C(=O)S/C(=C\c2ccc(-c3cccc(C(=O)O)c3)o2)C1=O | 51.8% (inactive) | 40.6%

Compound | inhibition (at 20 µM) | inhibition [1]
N#Cc1c(NC(=S)NC(=O)c2ccccc2)sc2c1CCN(CCc1ccccc1)C2 | 138% (inactive) | –
CC(=O)c1cccc(N(CC(=O)N2CCOCC2)S(C)(=O)=O)c1 | -1.8% (inactive) | –
CN(C)C(=O)CSc1nnc(Cc2ccccc2)n1CC1CCCO1 (stereo not given) | -1.3% (inactive) | –
COc1cccc(/C=C(\CC(=O)O)c2nc3ccccc3s2)c1 | 3.6% (inactive) | –
CC(C)N1CC=C2C(C#N)=C(N)C(C#N)(C#N)[C@H](c3ccoc3)[C@H]2C1 | 123% (active) | –
CCOc1cc(CNCCCN2CCOCC2)cc(Br)c1OCc1ccccc1Cl | 0.9% (inactive) | –
CC1=CC2=NC(=O)/C(=C\c3cc(C)n(-c4cccc(Cl)c4)c3C)C(=N)N2O1 | 0.2% (inactive) | –
Cc1oc2cc([N+](=O)[O-])c(O)c([N+](=O)[O-])c2c1C(=O)c1ccc(Br)cc1 | 51% (active) | –
O=c1c2c([nH]n1-c1ccccc1)CCSC2 | 3.5% (inactive) | –
CN(C)CCN(C(=O)/C=C/c1cccs1)c1nc2ccc(F)cc2s1 | -3.5% (inactive) | –
COc1ccc2nc(Nc3sc4c(c3C(N)=O)CCCC4)sc2c1 | 17.5% (inactive) | –
COC/C=C/C1=CC2=CC(=O)C(C)(OC(=O)CCC(=O)OC)C(=O)C2=CO1 (stereo not given) | 45% (inactive) | –
COc1ccc(NC(=O)C23CC4CC(C2)CC(n2cnc(Br)n2)(C4)C3)c(OC)c1 | -1.5% (inactive) | –
CCN(c1ccccc1)S(=O)(=O)c1ccc(OCC(=O)Nc2cc(C)on2)cc1 | -4% (inactive) | –
O=c1[nH]c(-[n+]2ccccc2)c(/C=N/NC([S-])=Nc2ccccc2)s1 | 97.7% (inactive) | 27.6%
Cc1ccccc1NC(=O)CN1C(=O)S/C(=C\c2ccc(-c3cc(C(=O)O)ccc3C)o2)C1=O | 69.3% (inactive) | 19.9%
CCN(CC(=O)Nc1c(F)cccc1F)C(=O)c1ccccc1F | 0.4% (inactive) | –
Cc1ccc(Oc2cc([N+](=O)[O-])cc3c2C(=O)Nc2ccccc2O3)cc1 | 40.9% (inactive) | –
Cc1ccc(S(=O)(=O)N/N=C\c2cn(CC(N)=O)c3ccccc23)cc1 | 0.7% (inactive) | –
O=C(O)CC(C(=O)O)N1C(=O)/C(=C/c2ccc(-c3nc4ccccc4s3)o2)SC1=S (stereo not given) | 99% (active) | 66.9%
N#C/C(=C/c1ccc(N2CCCCC2)cc1)c1cccc(F)c1 | 1.6% (inactive) | –
CCCOc1c(Br)cc(C(N)=O)cc1OCC | -1.3% (inactive) | –
O=C(O[C@@H]1OC2COC(=O)c3cc(O)c(O)c(O)c3-c3c(cc(O)c(O)c3O)C(=O)O[C@@H]([C@H]1O)[C@@H]2O)c1cc(O)c(O)c(O)c1 | 31.6% (inactive) | –
